Reference: PubChem BioAssay (EPA / NIEHS)
Activity calls are given as the source filed them. How the source made its calls: active means hit-call score of the fitted dose curve at least 0.9, where 1 is the maximum; inactive means score below 0.9.

Experiments:
[1] = CEETOX_H295R_11DCORT: CeeTox H295R High-throughput Steroidogenesis Assay for 11-Deoxycortisol (11DCORT) (AID 2283432); details: actives raise or lower the signal;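 on AC50: 11-deoxycortisol secreted into the medium measured by LC-MS/MS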
Procedure, shortened: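 H295R cells prestimulated 48 h with 10 uM forskolin, then exposed 48 h to chemical in 0.1% DMSO. 11-Deoxycortisol in medium quantified by HPLC-MS/MS after MTBE extraction; bidirectional fit versus DMSO. MTT viability read in same wells.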

[2] = CEETOX_H295R_OHPREG: CeeTox H295R High-throughput Steroidogenesis Assay for OH-Pregnenolone (OHPREG) (AID 2283434); details: actives raise or lower the signal
Procedure, shortened: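 Readout: HPLC-MS/MS of 17alpha-hydroxypregnenolone in medium after 48 h chemical exposure of H295R cells pretreated with forskolin. Values fitted bidirectionally relative to DMSO; chemicals reducing viability to 20–70% were retested after 10-fold dilution.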

[3] = CEETOX_H295R_OHPROG: CeeTox H295R High-throughput Steroidogenesis Assay for OH-Progesterone (OHPROG) (AID 2283435); details: actives raise or lower the signal;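 further: 17alpha-hydroxyprogesterone secreted into medium measured by HPLC-MS/MS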
Procedure, shortened: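 HPLC-MS/MS quantification of 17alpha-hydroxyprogesterone secreted by H295R cells after 48 h chemical exposure, following 48 h 10 uM forskolin prestimulation. Gain or loss of signal fitted relative to DMSO. Viability checked by MTT in the same wells.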

[4] = CEETOX_H295R_ANDR: CeeTox H295R High-throughput Steroidogenesis Assay for Androstenedione (ANDR) (AID 2283436); details: actives raise or lower the signal;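 further: human H295R adrenal cells exposed for 48 h with androstenedione measured in medium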
Procedure, shortened: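 Steroidogenesis in H295R adrenal cells after 48 h dosing; androstenedione quantified by LC-MS/MS, with DMSO as negative control and baseline for bidirectional curve fitting.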

[5] = CEETOX_H295R_CORTIC: CeeTox H295R High-throughput Steroidogenesis Assay for Corticosterone (CORTIC) (AID 2283437); details: actives raise or lower the signal;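 further: corticosterone secreted into medium quantified by mass spectrometry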
Procedure, shortened: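 Steps: seed H295R, adhere overnight; 10 uM forskolin 48 h; replace with chemical (0.1% DMSO) 48 h; extract medium with MTBE; quantify corticosterone by HPLC-MS/MS; score bidirectionally vs DMSO.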

[6] = CEETOX_H295R_CORTISOL: CeeTox H295R High-throughput Steroidogenesis Assay for Cortisol (AID 2283438); details: actives raise or lower the signal;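 further: cortisol secreted into medium quantified by LC-MS/MS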
Procedure, shortened: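 Read-out: cortisol in culture medium by reverse-phase C18 HPLC with ESI-positive tandem MS, after MTBE liquid-liquid extraction. Cells: human adrenal H295R, forskolin-primed (10 uM, 48 h) before 48 h chemical exposure in 0.1% DMSO.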

[7] = CEETOX_H295R_ESTRADIOL: CeeTox H295R High-throughput Steroidogenesis Assay for Estradiol (AID 2283440); details: actives raise or lower the signal;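 further: estradiol secreted into medium quantified by LC-MS/MS after dansyl derivatisation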
Procedure, shortened: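 Readout is estradiol in conditioned medium, quantified by reverse-phase HPLC-MS/MS against a 7-point standard curve. Cells: H295R, forskolin-stimulated, then dosed 48 h in 0.1% DMSO; activity fitted in both directions relative to DMSO.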

[8] = CEETOX_H295R_ESTRONE: CeeTox H295R High-throughput Steroidogenesis Assay for Estrone (AID 2283441); details: actives raise or lower the signal;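 further: estrone secreted into medium measured by LC-MS/MS after dansyl derivatization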
Procedure, shortened: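 Forskolin-stimulated H295R cells are treated 48 h with chemical, and estrone in the medium is measured by LC-MS/MS. Activity is fitted in both directions relative to DMSO controls, with chemicals diluted until MTT viability reaches at least 70%.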

[9] = CEETOX_H295R_PROG: CeeTox H295R High-throughput Steroidogenesis Assay for Progesterone (PROG) (AID 2283442); details: actives raise or lower the signal
Procedure, shortened: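 Measured analyte is progesterone secreted by H295R cells at 48 h of chemical treatment, following 10 uM forskolin priming. Quantitation used HPLC-MS/MS against a 7-point standard curve; cytotoxicity was checked by MTT absorbance.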

[10] = read-out: Tumor necrosis factor receptor superfamily member 6 (Homo sapiens) (UniProt P25445); assay: LTEA_HepaRG_FAS: Life Technologies and Expression Analysis (LTEA) Assay for Fas cell surface death receptor (FAS) using HepaRG (AID 2283447); details: mRNA level, 48 h; actives raise or lower the signal
Procedure, shortened: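 Differentiated human HepaRG cells, pre-cultured 48 h, were exposed in duplicate for 48 h to 8-point half-log concentrations (top 100 uM, 0.5% DMSO) in serum-free induction medium; FAS mRNA measured by qRT-PCR, normalized to ACTB/GAPDH/POLR2A, bidirectional fit versus DMSO.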

[11] = read-out: Fatty acid synthase (Homo sapiens) (UniProt P49327); assay: LTEA_HepaRG_FASN: Life Technologies and Expression Analysis (LTEA) Assay for Fatty Acid Synthase (FASN) using HepaRG (AID 2283448); details: mRNA level, 48 h; actives raise or lower the signal
Procedure, shortened: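 HepaRG, 48 h exposure, 8-pt half-log series top 100 uM, 0.5% DMSO vehicle, duplicates. Readout: FASN transcript by Fluidigm qRT-PCR; housekeeping-normalized; bidirectional curve fit vs DMSO baseline.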

[12] = read-out: Cyclin Dependent Kinase Inhibitor 1A (CDKN1A), CDKN1A (gene 1026); assay: LTEA_HepaRG_CDKN1A: Life Technologies and Expression Analysis (LTEA) Assay for Cyclin Dependent Kinase Inhibitor 1A (CDKN1A) using HepaRG (AID 2283450); details: mRNA level, 48 h; actives raise or lower the signal
Procedure, shortened: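 Gain or loss of CDKN1A transcript is scored by bidirectional fitting against 0.5% DMSO vehicle. Human HepaRG cultures receive chemicals for 48 h across an 8-point series peaking at 100 uM; expression comes from qRT-PCR.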

[13] = read-out: Cyclin D1 (CCND1), CCND1 (gene 595); assay: LTEA_HepaRG_CCND1: Life Technologies and Expression Analysis (LTEA) Assay for Cyclin D1 (CCND1) using HepaRG (AID 2283451); details: mRNA level, 48 h; actives raise or lower the signal;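 on AC50: TaqMan qRT-PCR transcript level normalised to ACTB GAPDH and POLR2A housekeeping genes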
Procedure, shortened: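 Expression change is measured by qRT-PCR in HepaRG cells after 48 h treatment across eight concentrations topping at 100 uM, with duplicate wells and DMSO (0.5%) serving as baseline for bidirectional fitting.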

[14] = read-out: catalase (CAT), CAT (gene 847); assay: LTEA_HepaRG_CAT: Life Technologies and Expression Analysis (LTEA) Assay for catalase (CAT) using HepaRG (AID 2283452); details: mRNA level, 48 h; actives raise or lower the signal;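 on AC50: TaqMan qRT-PCR signal normalized to ACTB GAPDH and POLR2A housekeeping genes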
Procedure, shortened: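 Differentiated HepaRG cells in serum-free induction medium were dosed 48 h in duplicate, eight half-log concentrations from 100 uM in 0.5% DMSO. Transcript measured by TaqMan qRT-PCR, normalised to ACTB/GAPDH/POLR2A, fitted bidirectionally against DMSO.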

[15] = read-out: flavin-containing dimethylaniline monooxygenases 3 (FMO3), FMO3 (gene 2328); assay: LTEA_HepaRG_FMO3: Life Technologies and Expression Analysis (LTEA) Assay for flavin-containing dimethylaniline monooxygenases 3 (FMO3) using HepaRG (AID 2283453); details: mRNA level, 48 h; actives raise or lower the signal
Procedure, shortened: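 Eight-point concentration-response in serum-free HepaRG cultures (top 100 uM, 0.5% DMSO, 48 h). Read-out: FMO3 mRNA level normalized to three endogenous control genes, fitted bidirectionally versus vehicle.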

[16] = read-out: Cytochrome P450 (CYP1A1), CYP1A1 (gene 1543); assay: LTEA_HepaRG_CYP1A1: Life Technologies and Expression Analysis (LTEA) Assay for Cytochrome P450 (CYP1A1) using HepaRG (AID 2283454); details: mRNA level, 48 h; actives raise or lower the signal
Procedure, shortened: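 Using HepaRG cultures with 0.5% DMSO as vehicle, eight-concentration exposures (max 100 uM) lasted 48 h. Transcript levels were measured by TaqMan qRT-PCR and normalized to ACTB, GAPDH and POLR2A.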

[17] = read-out: CFLAR gene, CFLAR (gene 8837); assay: LTEA_HepaRG_CFLAR: Life Technologies and Expression Analysis (LTEA) Assay for CFLAR gene using HepaRG (AID 2283455); details: mRNA level, 48 h; actives raise or lower the signal
Procedure, shortened: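 Gain- or loss-of-signal changes in CFLAR transcript were fitted bidirectionally relative to 0.5% DMSO. Cells (HepaRG, duplicate wells) were dosed for 48 h across eight half-log concentrations topping at 100 uM; quantitation by TaqMan qRT-PCR.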

[18] = read-out: Forkhead box O1 (FOXO1), FOXO1 (gene 2308); assay: LTEA_HepaRG_FOXO1: Life Technologies and Expression Analysis (LTEA) Assay for Forkhead box O1 (FOXO1) using HepaRG (AID 2283456); details: mRNA level, 48 h; actives raise or lower the signal
Procedure, shortened: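 Using one lot of HepaRG hepatic cells kept in 0.5% DMSO, the team applied test chemicals in duplicate, half-log dilutions from 100 uM, for 48 h. Expression, normalised to ACTB/GAPDH/POLR2A, was compared with vehicle in either direction.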

[19] = CEETOX_H295R_TESTO: CeeTox H295R High-throughput Steroidogenesis Assay for Testosterone (TESTO) (AID 2283457); details: actives raise or lower the signal;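 on AC50: cells exposed to chemicals for 48 h before medium collection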
Procedure, shortened: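 Steroidogenesis in H295R cells following OECD 456 with minor changes; 48 h exposure. Medium testosterone by HPLC-MS/MS, DMSO as baseline, with MTT viability run in parallel.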

[20] = read-out: Cyclin D2 (CCND2), CCND2 (gene 894); assay: LTEA_HepaRG_CCND2: Life Technologies and Expression Analysis (LTEA) Assay for Cyclin D2 (CCND2) using HepaRG (AID 2283449); details: mRNA level, 48 h; actives raise or lower the signal;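 further: CCND2 transcript measured by TaqMan qRT-PCR and normalised to three housekeeping genes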
Procedure, shortened: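 In this HepaRG study, an eight-point concentration series (max 100 uM, 0.5% DMSO) is applied for 48 h. CCND2 mRNA change is derived by qRT-PCR normalised to ACTB, GAPDH and POLR2A.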

Measured: AC50

Chain of Fatty acid synthase (Homo sapiens) (P49327 whole entry, looked up): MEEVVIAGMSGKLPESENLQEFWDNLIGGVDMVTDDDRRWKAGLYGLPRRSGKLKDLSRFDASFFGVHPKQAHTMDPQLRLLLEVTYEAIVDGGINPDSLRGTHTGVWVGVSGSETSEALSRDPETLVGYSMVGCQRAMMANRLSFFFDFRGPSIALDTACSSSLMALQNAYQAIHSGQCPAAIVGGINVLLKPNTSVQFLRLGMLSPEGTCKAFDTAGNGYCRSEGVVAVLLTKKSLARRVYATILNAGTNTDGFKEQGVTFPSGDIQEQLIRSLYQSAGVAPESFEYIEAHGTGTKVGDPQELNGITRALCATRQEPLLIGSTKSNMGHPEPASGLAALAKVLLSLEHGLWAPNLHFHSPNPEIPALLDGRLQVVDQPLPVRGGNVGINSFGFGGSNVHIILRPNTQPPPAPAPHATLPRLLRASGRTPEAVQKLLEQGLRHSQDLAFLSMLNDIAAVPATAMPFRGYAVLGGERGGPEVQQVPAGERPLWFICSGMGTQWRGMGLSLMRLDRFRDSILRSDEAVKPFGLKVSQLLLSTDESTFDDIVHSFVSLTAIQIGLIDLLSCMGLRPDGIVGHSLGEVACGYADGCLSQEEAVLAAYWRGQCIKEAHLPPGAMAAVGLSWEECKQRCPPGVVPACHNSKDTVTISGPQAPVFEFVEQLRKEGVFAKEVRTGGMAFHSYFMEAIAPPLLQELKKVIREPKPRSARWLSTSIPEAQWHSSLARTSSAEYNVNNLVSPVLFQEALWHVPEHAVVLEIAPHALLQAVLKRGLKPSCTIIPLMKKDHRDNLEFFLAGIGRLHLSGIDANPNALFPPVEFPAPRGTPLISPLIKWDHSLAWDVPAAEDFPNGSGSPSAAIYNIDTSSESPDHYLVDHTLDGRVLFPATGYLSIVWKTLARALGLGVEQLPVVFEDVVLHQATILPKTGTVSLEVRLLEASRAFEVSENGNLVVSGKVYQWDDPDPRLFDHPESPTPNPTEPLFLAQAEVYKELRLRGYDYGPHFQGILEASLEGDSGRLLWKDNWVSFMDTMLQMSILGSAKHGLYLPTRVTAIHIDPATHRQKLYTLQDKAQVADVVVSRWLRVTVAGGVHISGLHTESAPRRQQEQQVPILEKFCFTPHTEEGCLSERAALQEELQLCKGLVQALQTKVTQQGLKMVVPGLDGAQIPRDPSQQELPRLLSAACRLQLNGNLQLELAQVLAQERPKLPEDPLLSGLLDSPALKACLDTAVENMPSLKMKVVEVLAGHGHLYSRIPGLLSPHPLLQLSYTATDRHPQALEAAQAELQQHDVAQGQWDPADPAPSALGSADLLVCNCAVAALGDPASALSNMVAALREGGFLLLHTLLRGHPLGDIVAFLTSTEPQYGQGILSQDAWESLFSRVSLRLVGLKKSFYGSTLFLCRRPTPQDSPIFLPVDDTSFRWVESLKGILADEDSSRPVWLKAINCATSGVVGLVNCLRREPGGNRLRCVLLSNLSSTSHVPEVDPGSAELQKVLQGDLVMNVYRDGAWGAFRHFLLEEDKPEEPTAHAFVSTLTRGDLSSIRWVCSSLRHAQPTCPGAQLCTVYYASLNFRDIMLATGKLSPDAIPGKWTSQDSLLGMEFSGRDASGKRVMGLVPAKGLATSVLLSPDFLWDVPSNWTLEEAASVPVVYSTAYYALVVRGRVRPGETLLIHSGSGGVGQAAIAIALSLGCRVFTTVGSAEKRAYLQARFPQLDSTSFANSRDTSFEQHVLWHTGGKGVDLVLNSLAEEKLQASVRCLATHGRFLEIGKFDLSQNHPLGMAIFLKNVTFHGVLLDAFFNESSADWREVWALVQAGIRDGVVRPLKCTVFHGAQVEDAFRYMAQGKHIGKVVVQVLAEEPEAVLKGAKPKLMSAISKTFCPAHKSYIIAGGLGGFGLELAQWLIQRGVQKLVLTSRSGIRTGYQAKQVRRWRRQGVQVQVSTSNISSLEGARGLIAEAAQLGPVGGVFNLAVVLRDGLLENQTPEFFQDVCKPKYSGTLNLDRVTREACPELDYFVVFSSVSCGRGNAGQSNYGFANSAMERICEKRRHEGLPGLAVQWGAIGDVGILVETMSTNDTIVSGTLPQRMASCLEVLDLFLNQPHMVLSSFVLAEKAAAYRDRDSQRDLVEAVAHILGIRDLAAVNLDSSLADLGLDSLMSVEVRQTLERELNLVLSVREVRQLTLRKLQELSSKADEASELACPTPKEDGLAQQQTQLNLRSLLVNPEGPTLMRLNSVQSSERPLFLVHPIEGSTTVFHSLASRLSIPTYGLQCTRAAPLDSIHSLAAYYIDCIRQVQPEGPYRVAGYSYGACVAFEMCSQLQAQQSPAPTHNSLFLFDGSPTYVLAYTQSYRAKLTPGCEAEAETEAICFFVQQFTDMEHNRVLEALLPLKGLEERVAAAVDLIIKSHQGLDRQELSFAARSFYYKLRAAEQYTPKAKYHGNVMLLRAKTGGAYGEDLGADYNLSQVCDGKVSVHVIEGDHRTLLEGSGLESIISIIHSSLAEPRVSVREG

Cc1cccc(Nc2cc(Cl)nc(SCC(=O)O)n2)c1C
inactive: [4] | [5] | [6] | [7] | [8] | [10] | [11] | [12] | [13] | [14] | [15] | [17] | [18] | [19]
active: [1] 7.04 µM | [2] 13.1 µM | [3] 8.61 µM | [9] 12.3 µM | [16] 50 µM

COCCOC[C@H](CC1(C(=O)NC2CCC(C(=O)O)CC2)CCCC1)C(=O)Oc1ccc2c(c1)CCC2 (stereo partly specified)
inactive: [10] | [11] | [20] | [12] | [14] | [15] | [16] | [17] | [18]
active: [13] 0.204 µM

COc1ccc(C)cc1N
active: [3] 19.3 µM | [5] 74.3 µM | [6] 36.7 µM | [9] 33.2 µM
inactive: [1] | [2] | [4] | [10] | [11] | [20] | [12] | [13] | [14] | [16] | [17] | [18] | [19]

CCOC(=O)C(C)(C)Oc1ccc(Cl)cc1
inactive: [10] | [11] | [12] | [13] | [14] | [15] | [17] | [18]
active: [20] 12.2 µM | [16] 50 µM

COC(=O)c1ccc(O)cc1
inactive: [1] | [2] | [5] | [6] | [7] | [8] | [10] | [11] | [20] | [12] | [13] | [14] | [15] | [16] | [17] | [18]
active: [3] 45 µM | [9] 50 µM

CC1=C(/C=C/C(C)=C/C=C/C(C)=C/CO)C(C)(C)CCC1
active: [16] 64.1 µM
inactive: [10] | [11] | [20] | [12] | [13] | [14] | [15] | [17] | [18]

COc1ccc(S(=O)(=O)N2C(=O)[C@@](c3ccccc3OC)(N3C[C@H](O)C[C@H]3C(=O)N(C)C)c3cc(Cl)ccc32)c(OC)c1
active: [3] 5.43 µM | [11] 22.7 µM | [12] 84.9 µM | [13] 85.5 µM | [14] 23.7 µM | [18] 35.9 µM
inactive: [1] | [2] | [4] | [5] | [6] | [9] | [10] | [20] | [16] | [17] | [19]

Cc1nc(-c2ccc3c(c2)CCN(CCC2CCC(NC(=O)/C=C/c4ccc(F)cc4)CC2)CC3)no1 (stereo unspecified)
inactive: [5] | [6] | [7] | [8] | [10] | [11] | [20] | [12] | [13] | [14] | [15] | [17] | [18]
active: [1] 0.199 µM | [2] 0.0518 µM | [3] 0.224 µM | [4] 0.365 µM | [9] 0.0391 µM | [16] 23.2 µM | [19] 0.248 µM
